Experiment [1] addresses Serine/threonine-protein kinase PAK 6 (Homo sapiens) (UniProt Q9NQU5). The settings on record: at 1 µM.
Experiment [2] relates to Tyrosine-protein kinase ABL1 (Homo sapiens), P00519 [E255K]. The note with it: at 0.1 µM.
For experiment [3] the test system is unchanged. The settings on record: at 1 µM.
Experiment [4] has as its system Tyrosine-protein kinase ABL1 (Homo sapiens), P00519 [H396P]. The note with it: at 0.1 µM.
For experiment [5] the test system is unchanged. The note with it: at 1 µM.
The test system of experiment [6] is Tyrosine-protein kinase ABL1 (Homo sapiens), P00519 [M351T]. The note with it: at 0.1 µM.
Experiment [7] shares this test system. The settings on record: at 1 µM.
Experiment [8] concerns Tyrosine-protein kinase ABL1 (Homo sapiens), P00519 [Q252H]. The settings on record: at 0.1 µM.
Experiment [9] has the same test system. The note with it: at 1 µM.
Experiment [10] concerns Tyrosine-protein kinase ABL1 (Homo sapiens), P00519 [T315I]. The note with it: at 0.1 µM.
The test system is the same in experiment [11]. The settings on record: at 1 µM.
The subject of experiment [12] is Tyrosine-protein kinase ABL1 (Homo sapiens), P00519 [Y253F]. The settings on record: at 0.1 µM.
Experiment [13] shares this test system. The settings on record: at 1 µM.
The target in experiment [14] is Tyrosine-protein kinase ABL1 (Homo sapiens) (UniProt P00519). The settings on record: at 0.1 µM.
The target is the same in experiment [15]. The settings on record: at 1 µM.
The target in experiment [16] is ALK tyrosine kinase receptor (Homo sapiens) (UniProt Q9UM73). The note with it: at 0.1 µM.
Experiment [17] shares this target. The note with it: at 1 µM.
Experiment [18] addresses Tyrosine-protein kinase ABL2 (Homo sapiens) (UniProt P42684). The settings on record: at 0.1 µM.
Experiment [19] has the same target. The settings on record: at 1 µM.
For experiment [20], the target named is Tyrosine-protein kinase receptor UFO (Homo sapiens) (UniProt P30530). The settings on record: at 0.1 µM.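 Note: values are mean percent inhibition of AXL from the GSK PKIS screen.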
Sequence of Tyrosine-protein kinase receptor UFO (Homo sapiens) (P30530 whole entry): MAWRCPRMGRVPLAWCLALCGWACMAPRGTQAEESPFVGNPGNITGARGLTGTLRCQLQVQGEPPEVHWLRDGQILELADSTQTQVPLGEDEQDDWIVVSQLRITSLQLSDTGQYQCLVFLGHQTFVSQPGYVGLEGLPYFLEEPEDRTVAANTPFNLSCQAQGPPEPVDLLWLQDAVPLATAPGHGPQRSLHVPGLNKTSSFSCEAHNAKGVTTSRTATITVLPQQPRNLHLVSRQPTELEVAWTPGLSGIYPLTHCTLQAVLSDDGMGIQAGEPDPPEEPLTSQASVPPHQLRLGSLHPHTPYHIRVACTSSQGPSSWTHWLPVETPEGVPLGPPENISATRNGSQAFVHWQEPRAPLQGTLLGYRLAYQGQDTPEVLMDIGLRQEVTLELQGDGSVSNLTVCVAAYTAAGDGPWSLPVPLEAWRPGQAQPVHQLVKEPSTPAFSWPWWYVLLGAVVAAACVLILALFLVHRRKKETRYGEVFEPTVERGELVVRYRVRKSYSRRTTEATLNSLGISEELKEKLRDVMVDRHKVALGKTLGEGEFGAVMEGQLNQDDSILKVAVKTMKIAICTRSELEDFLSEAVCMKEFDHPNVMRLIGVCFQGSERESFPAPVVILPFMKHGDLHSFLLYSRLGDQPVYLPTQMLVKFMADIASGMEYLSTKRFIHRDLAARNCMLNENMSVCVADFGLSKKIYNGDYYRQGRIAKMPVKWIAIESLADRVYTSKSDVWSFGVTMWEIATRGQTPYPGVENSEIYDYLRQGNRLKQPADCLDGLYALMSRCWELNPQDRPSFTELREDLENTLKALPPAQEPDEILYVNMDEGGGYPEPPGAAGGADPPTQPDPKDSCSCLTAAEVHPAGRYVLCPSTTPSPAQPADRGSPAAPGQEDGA

Sequence of Serine/threonine-protein kinase PAK 6 (Homo sapiens) (Q9NQU5 whole entry, looked up): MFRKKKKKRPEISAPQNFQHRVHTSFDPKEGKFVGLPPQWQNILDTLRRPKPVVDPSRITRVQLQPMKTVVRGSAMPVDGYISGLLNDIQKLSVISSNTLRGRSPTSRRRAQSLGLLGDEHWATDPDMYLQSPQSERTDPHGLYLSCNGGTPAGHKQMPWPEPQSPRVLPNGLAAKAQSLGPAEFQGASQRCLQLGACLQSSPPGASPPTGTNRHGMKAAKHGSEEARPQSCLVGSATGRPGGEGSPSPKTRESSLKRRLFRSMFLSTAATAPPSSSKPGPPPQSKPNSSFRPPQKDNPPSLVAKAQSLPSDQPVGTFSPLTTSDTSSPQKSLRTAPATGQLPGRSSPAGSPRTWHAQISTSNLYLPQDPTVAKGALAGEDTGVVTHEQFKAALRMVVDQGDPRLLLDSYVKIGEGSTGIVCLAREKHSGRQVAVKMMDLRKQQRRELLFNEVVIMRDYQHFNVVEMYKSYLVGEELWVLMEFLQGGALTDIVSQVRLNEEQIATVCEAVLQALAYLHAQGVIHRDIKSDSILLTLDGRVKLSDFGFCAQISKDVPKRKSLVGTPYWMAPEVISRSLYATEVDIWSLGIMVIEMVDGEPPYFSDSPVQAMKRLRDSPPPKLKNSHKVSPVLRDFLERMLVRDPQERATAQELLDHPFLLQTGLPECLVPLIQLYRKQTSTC
Sequence of Tyrosine-protein kinase ABL2 (Homo sapiens) (P42684 whole entry): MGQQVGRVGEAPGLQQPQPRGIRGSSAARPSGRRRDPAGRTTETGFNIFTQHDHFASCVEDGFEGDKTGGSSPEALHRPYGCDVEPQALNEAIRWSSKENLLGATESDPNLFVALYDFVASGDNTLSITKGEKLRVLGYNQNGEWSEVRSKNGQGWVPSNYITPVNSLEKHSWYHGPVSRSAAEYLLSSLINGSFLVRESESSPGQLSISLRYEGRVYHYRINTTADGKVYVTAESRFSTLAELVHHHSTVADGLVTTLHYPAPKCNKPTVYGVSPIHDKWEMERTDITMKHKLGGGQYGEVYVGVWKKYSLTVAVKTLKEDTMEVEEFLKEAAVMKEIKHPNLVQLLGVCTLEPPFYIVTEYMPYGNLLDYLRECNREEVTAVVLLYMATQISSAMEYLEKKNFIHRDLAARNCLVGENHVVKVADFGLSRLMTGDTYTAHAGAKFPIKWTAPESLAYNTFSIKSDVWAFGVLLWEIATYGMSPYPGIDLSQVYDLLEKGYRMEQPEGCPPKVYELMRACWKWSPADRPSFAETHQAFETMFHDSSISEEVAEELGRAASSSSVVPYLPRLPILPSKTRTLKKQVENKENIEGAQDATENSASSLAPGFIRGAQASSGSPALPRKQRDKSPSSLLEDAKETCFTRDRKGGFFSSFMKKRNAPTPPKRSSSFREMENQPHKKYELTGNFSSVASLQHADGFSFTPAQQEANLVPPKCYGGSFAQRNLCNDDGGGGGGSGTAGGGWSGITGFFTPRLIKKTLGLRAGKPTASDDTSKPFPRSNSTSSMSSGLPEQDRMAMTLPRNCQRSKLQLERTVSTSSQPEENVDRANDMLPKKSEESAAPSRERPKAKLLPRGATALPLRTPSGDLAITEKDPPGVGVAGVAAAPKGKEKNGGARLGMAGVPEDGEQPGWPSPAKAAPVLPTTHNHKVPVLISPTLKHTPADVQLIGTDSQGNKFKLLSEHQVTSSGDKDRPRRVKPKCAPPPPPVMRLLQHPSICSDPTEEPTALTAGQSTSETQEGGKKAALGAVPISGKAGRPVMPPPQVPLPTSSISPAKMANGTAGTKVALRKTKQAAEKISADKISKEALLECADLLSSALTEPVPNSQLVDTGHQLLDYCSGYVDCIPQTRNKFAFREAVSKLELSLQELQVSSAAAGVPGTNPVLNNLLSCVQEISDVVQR
Sequence of ALK tyrosine kinase receptor (Homo sapiens) (Q9UM73 19-1620 limits assumed): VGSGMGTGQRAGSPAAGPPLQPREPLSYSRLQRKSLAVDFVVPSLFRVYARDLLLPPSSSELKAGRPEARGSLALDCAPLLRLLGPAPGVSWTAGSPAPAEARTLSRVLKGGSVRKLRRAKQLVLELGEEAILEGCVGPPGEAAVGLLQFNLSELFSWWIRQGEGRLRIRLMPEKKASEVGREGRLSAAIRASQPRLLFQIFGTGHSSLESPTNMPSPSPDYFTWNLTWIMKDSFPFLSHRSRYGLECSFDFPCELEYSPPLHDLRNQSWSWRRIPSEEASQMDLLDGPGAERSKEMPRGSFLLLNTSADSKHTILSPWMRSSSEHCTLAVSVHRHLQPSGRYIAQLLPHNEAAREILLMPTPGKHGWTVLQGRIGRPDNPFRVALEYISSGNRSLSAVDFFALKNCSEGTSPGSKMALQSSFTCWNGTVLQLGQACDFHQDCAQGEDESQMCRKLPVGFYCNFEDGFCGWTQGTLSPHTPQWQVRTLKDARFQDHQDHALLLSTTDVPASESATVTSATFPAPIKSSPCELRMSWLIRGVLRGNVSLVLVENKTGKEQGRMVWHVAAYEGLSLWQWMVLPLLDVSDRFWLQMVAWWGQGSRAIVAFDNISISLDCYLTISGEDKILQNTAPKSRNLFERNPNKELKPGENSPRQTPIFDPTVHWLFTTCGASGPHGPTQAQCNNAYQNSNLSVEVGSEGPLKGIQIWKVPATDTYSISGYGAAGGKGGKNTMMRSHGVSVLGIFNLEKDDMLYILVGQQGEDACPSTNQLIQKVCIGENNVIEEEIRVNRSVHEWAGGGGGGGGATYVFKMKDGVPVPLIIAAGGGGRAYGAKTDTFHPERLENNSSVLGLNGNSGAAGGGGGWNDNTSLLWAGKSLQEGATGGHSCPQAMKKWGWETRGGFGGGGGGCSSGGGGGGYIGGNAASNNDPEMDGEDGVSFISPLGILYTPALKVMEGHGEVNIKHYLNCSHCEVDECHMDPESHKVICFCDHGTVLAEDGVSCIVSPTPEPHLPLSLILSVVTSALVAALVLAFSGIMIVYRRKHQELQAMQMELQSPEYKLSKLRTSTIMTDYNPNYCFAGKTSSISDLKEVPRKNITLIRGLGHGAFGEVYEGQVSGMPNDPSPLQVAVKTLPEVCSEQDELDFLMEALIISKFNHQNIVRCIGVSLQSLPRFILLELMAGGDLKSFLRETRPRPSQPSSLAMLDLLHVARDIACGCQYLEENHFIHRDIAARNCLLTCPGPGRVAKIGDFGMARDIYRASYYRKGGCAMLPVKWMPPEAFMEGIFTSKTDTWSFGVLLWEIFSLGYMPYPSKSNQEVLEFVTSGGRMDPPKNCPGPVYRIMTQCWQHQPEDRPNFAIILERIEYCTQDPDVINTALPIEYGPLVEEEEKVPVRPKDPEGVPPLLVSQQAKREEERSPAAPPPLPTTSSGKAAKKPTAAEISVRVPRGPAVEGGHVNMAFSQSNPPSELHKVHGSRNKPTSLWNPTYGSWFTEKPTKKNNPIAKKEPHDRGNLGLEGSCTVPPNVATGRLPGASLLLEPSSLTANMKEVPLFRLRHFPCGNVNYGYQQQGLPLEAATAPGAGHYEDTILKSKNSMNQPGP

For `Fc1ccc(Nc2nccc(-c3c(-c4ccc(C(F)(F)F)cc4)nn4ncccc34)n2)cc1F`, the inhibition (usually the change of the read-out against control, counted positive when it falls) in experiment [1] was 1.02%; in experiment [2], 0.93%; in experiment [3] it was 3.19%; in experiment [4], 3.64%; in experiment [5], 1.04%; in [6] it was 2.73%. The inhibition in experiment [7] was 2.45%; in experiment [8] it was 3.28%; in [9], -0.3%; in experiment [10], 3.85%; in experiment [11], 0.93%; in experiment [12] it was 3.58%. In addition, the inhibition in experiment [13] turned out to be 2.19%; in [14] it was 5.29%; in experiment [15], 5.12%; in experiment [16], 3.18%; in [17], 6.53%; in experiment [18] it was 3.43%. In addition, the inhibition was 4.03% in experiment [19] and -5.49% in experiment [20].
For `CCn1c(-c2nonc2N)nc2cncc(C(=O)NCCNC)c21`, the inhibition in [1] is -1.02%; in experiment [2] it was 3.42%; in [3], 4.29%; in experiment [4], 3.77%; in experiment [5], 6.65%; in experiment [6] it was -0.31%. In addition, the inhibition in [7] came out at 3.11%; in [8] it was 4.53%; in experiment [9] it was 5.61%; in experiment [10], 3.85%; in [11], 5.14%; in [12], 8.7%. In addition, the inhibition in experiment [13] came to 7.62%; in experiment [14], 3.3%; in experiment [15], 5.3%; in experiment [16], 1.99%; in experiment [17], 4.23%; in experiment [18] it was 2.36%. The results for the inhibition in [19] and in experiment [20] were 4.11% and -8.56%, respectively.
As for `OCCCNc1nccc(-c2c(-c3ccc(F)cc3)nn3cc(C(F)(F)F)ccc23)n1`, the inhibition in [1] was -2.02%; in experiment [2], 3.05%; in experiment [3] it was 3.11%; in [4], 3.42%; in experiment [5], 3.33%; in experiment [6], 2.71%. The inhibition in [7] came out at 3%; in experiment [8], 4.61%; in experiment [9], 3.52%; in experiment [10], 1.5%; in [11], 1.6%; in experiment [12], 4.75%. Besides, the inhibition in experiment [13] is 4.88%; in [14] it was 6.03%; in experiment [15], 11.5%; in experiment [16], 1.23%; in experiment [17], 2.86%; in [18], 3.63%. Moreover, the inhibition in experiment [19] was 7.2%; in experiment [20], -4.91%.
As to `CS(=O)(=O)Nc1ccc(-c2cc(-c3ccccc3)cc(C(N)=O)c2N)cc1`, the inhibition in experiment [1] is -8.25%; in experiment [2], 1.39%; in experiment [3], 2.13%; in experiment [4], 1.72%; in experiment [5], 3.82%; in experiment [6], 0.69%. Besides, the inhibition in experiment [7] amounted to 2.62%; in experiment [8], 2.8%; in [9] it was 3.07%; in [10], 0.02%; in experiment [11], 0.72%; in experiment [12], 1.53%. In addition, the inhibition came out at 2.93% in [13]; 3.02% in [14]; 7.08% in experiment [15]; 0.29% in [16]; 2.13% in experiment [17]; 2.05% in experiment [18]. The inhibition is 7.11% in [19] and -4.02% in [20].
For `COc1c(C(N)=O)cc(-c2ccc(Cl)cc2)cc1-c1ccc(S(N)(=O)=O)cc1`, the inhibition in [1] is -4.53%; in experiment [2] it was 2.38%; in experiment [3], 3.7%; in [4] it was 3.77%; in experiment [5], 5.78%; in experiment [6], 1.02%. For the same compound, the inhibition in experiment [7] was 1.14%; in experiment [8], 3.13%; in [9], 5.89%; in [10], 3.24%; in experiment [11], 2.49%; in experiment [12] it was 2.41%. The inhibition in experiment [13] amounted to 4.61%; in [14], 3.19%; in experiment [15], 3.54%; in experiment [16], 5.82%; in experiment [17], 7.26%; in experiment [18], 2.13%. The inhibition in experiment [19] is 3.9%; in experiment [20] it was -6.59%.
As to `CCS(=O)(=O)c1ccc(OC)c(Nc2ncc(-c3cccc(C(C)=O)c3)o2)c1`, the inhibition was 7.27% in [1]; 15.3% in [2]; 61.6% in [3]; 19.3% in experiment [4]; 67.3% in experiment [5]; 20.5% in experiment [6]. Further, the inhibition in experiment [7] was 68.5%; in [8], 30.4%; in [9], 78%; in experiment [10] it was 2.67%; in experiment [11] it was 8.41%; in experiment [12] it was 25.4%. Besides, the inhibition stood at 72.3% in [13]; 13.4% in experiment [14]; 60.2% in [15]; 2.32% in experiment [16]; 2.87% in [17]; 13% in experiment [18]. For the same compound, the inhibition was 60.8% in experiment [19] and -3.14% in [20].
Turning to `COc1cccc(-n2ncc3c(N/N=C/c4ccc(C(=O)NCCN(C)C)cc4)ncnc32)c1`, the inhibition is 12.9% in experiment [1]; 92.1% in experiment [2]; 94.7% in experiment [3]; 93.9% in experiment [4]; 95% in [5]; 92.3% in [6]. In addition, the inhibition stood at 95.5% in experiment [7]; 94.2% in experiment [8]; 95.4% in experiment [9]; 84.6% in experiment [10]; 95% in experiment [11]; 93.3% in [12]. For the same compound, the inhibition stood at 94.5% in [13]; 81.7% in experiment [14]; 83.1% in [15]; 3.26% in [16]; 8.56% in experiment [17]; 73.3% in [18]. The inhibition turned out to be 82% in experiment [19] and 3.3% in experiment [20].
Consider `COC(=O)Nc1nc2ccc(Oc3ccc(NC(=O)Nc4cc(C(F)(F)F)ccc4F)cc3)cc2s1`, for which the inhibition was -8.13% in experiment [1]; 17.2% in [2]; 66.8% in [3]; 65.9% in experiment [4]; 92.3% in experiment [5]; 76.6% in [6]. Besides, the inhibition came to 93.3% in experiment [7]; 75.1% in experiment [8]; 91.4% in experiment [9]; 78.8% in experiment [10]; 92.6% in [11]; 32.2% in [12]. Also, the inhibition was 75.7% in experiment [13]; 42.7% in [14]; 79.8% in experiment [15]; 0.95% in experiment [16]; 6.26% in experiment [17]; 51.4% in experiment [18]. In addition, the values for the inhibition in experiment [19] and in [20] were 73.6% and 13.7%, respectively.
Regarding `NS(=O)(=O)c1ccc(N/N=C2\C(=O)Nc3ccc(C(=O)NCc4ccncc4)cc32)cc1`, the inhibition came to 12.5% in experiment [1]; 0.9% in experiment [2]; 10% in experiment [3]; 2.55% in experiment [4]; 15% in experiment [5]; 1.51% in experiment [6]. Besides, the inhibition in experiment [7] is 13.2%; in experiment [8], 1.73%; in experiment [9], 11.6%; in experiment [10] it was 2.6%; in [11], 12.8%; in experiment [12], 4.33%. The inhibition was found to be 19.1% in experiment [13]; 2.78% in [14]; 15.2% in experiment [15]; 1.39% in experiment [16]; 4.24% in experiment [17]; 2.79% in [18]. The inhibition is 9.41% in [19] and -1.05% in experiment [20].
`Cn1c(-c2nonc2N)nc2cnccc21`: the inhibition in [1] came to 0.39%; in [2], 2.74%; in experiment [3], 1.01%; in [4], 2.83%; in experiment [5], 2.87%; in experiment [6], 1.44%. In addition, the inhibition in experiment [7] is 2.81%; in experiment [8], 2.07%; in experiment [9], 1.71%; in [10], 0.03%; in [11], 1.83%; in [12] it was 4.55%. The inhibition in experiment [13] came to 0.38%; in experiment [14], 4%; in [15], 4.6%; in [16], 1.93%; in experiment [17] it was 3.93%; in experiment [18] it was 2.62%. Also, the inhibition in experiment [19] was 7.75%; in experiment [20], -6.37%.

For the origin of these results see ChEMBL document CHEMBL1961873, “Compounds: GSK PKIS; Assays: Nanosyn kinase panel” (2012).
